Source: PubChem BioAssay (NCATS)
Records with an inconclusive call do not appear. Entries that show only a call come without a potency. The source made the active and inactive calls. The call rests on the fitted dose curve; in most records, active means well fitted curve in the direction sought with a large enough effect; inconclusive means small, poorly fitted or top-dose-only effect, or another doubt; inactive means no such curve, though single readings can be large; an effect the other way counts as inactive or inconclusive.

Experiments:
[1] = HEK293 18hr Apoptosis Induction qHTS against the NCATS CANVASS Library (AID 1347357)
Procedure, shortened: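 Caspase-3/7 luminescence (DEVD substrate, Caspase-Glo) after 18 h compound exposure of HEK293 cells, 500 cells/well; 11-point series; doxorubicin titration as control.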

[2] = HEK293 24hr Apoptosis Induction qHTS against the NCATS CANVASS Library (AID 1347359)
Procedure, shortened: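 HEK293 cells (500/well, DMEM + 10% FBS) were exposed to compounds in an 11-point series for 24 hours at 37 degrees C, then caspase-3/7 activity was read by Caspase-Glo DEVD luciferase luminescence after 15 min.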

[3] = target: Luciferin 4-monooxygenase (Photinus pyralis) (UniProt P08659); test: Firefly luciferase counterscreen qHTS: Assay Interference Panel against the NCATS CANVASS Library (AID 1347363); further: series mostly up to about 57 µM
Chain of Luciferin 4-monooxygenase (Photinus pyralis) (P08659 whole entry, looked up): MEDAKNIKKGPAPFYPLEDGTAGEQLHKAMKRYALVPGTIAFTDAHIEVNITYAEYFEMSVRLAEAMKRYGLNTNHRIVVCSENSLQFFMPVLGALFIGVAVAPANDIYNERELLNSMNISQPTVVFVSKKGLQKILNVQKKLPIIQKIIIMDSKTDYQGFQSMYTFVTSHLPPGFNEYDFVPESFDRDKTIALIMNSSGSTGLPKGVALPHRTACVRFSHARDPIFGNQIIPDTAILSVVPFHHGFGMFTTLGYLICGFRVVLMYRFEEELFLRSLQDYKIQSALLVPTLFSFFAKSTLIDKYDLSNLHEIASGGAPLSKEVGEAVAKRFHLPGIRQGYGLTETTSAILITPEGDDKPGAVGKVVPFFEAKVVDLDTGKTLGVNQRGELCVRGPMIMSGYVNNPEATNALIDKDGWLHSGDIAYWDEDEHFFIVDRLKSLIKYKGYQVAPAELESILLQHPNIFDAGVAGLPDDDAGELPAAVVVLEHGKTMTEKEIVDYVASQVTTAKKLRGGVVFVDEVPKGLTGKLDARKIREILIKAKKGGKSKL
Procedure, shortened: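 Purified P. pyralis luciferase was added to compounds (11-point series) preincubated 15 min at room temperature with substrate containing 0.013 mM D-luciferin and 0.013 mM ATP; luminescence was read after 5 min.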

[4] = qHTS for ATAD5 Agonist screened against the NCATS CANVASS Library (AID 1347367)
Procedure, shortened: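 Luminescence read-out: ATAD5-driven luciferase in stably transfected HEK 293T cells, which rises post-transcriptionally with DNA damage. Cells were exposed 16hr at 37C to test compound; a CellTiter-Fluor fluorescence read (1hr) measured viability first.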

[5] = J3T Cancer Cell Toxicity qHTS against the NCATS CANVASS Library (AID 1347371); further: potency means the concentration at half of the fitted maximal effect
Procedure, shortened: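 Viability of the J3T glioma line from dog is scored by ATP luminescence after a 72 hr incubation with natural products.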

[6] = target: Nuclear receptor subfamily 1 group I member 3 (Homo sapiens) (UniProt Q14994); test: qHTS for Constitutive Androstane Receptor (CAR) Agonist screened against the NCATS CANVASS Library (AID 1347373);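 further: every well also contained 1.5 µM PK11195 alongside the test compound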
Chain of Nuclear receptor subfamily 1 group I member 3 (Homo sapiens) (Q14994 whole entry, looked up): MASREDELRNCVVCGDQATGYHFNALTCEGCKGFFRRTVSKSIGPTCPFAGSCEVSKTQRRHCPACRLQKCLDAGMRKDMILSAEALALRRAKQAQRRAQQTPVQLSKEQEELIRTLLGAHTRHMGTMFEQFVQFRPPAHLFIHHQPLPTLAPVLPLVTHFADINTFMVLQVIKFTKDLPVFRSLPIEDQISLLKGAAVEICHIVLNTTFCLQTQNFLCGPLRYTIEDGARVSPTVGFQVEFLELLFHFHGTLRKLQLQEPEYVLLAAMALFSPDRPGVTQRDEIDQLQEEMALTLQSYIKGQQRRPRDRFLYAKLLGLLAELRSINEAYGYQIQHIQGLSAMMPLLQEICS
Procedure, shortened: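 CAR agonism is scored as CYP2B6-promoter luciferase induction in a double-stable transfected HepG2 line, where 1.5uM PK11195 is included in each well. Compounds were tested over a 24hr exposure.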

[7] = 10-beta competent E. coli microbial cell viability qHTS against the NCATS CANVASS Library (AID 1347376); further: series mostly up to about 46 µM
Procedure, shortened: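 Cytotoxicity toward competent E. coli is scored from cellular ATP content via BacTiter-Glo luminescence following overnight compound exposure at 37C, 5% CO2.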

[8] = qHTS for H2AX Agonists against the NCATS CANVASS Library (AID 1347378); further: potency means the concentration at half of the fitted maximal effect
Procedure, shortened: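 TR-FRET readout (ex 320 nm, em 665/620 nm ratio) of phospho-H2AX (S139) in CHO-K1 lysates. Cells treated 3 hr at 37C with compound titration, 0.76% DMSO; lysis 30 min, antibody detection 24 hr at RT.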

[9] = Inflammasome Signaling qHTS Counterscreen: IL-1-beta AlphaLISA counterscreen against the NCATS CANVASS Library (AID 1347381);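 further: cell-free check with purified IL-1β in medium and no THP-1 cells; series mostly up to about 57 µM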
Procedure, shortened: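 To flag interference with the AlphaLISA read-out, a known amount of purified IL-1-beta (4 pg) replaced cell supernatant. Detection used anti-IL-1-beta acceptor beads, biotinylated antibody and streptavidin donor beads at room temperature.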

[10] = Redox Reaction Profiling qHTS: Assay Interference Panel against the NCATS CANVASS Library (AID 1347401); further: potency means the concentration at half of the fitted maximal effect
Procedure, shortened: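 Resazurin (5 uM) conversion to resorufin measured with 200 uM DTT in 50 mM HEPES pH 7.3, 50 mM NaCl. Compounds tested in 11-point qHTS series. Fluorescence (ex 525/em 598 nm) read before and after 15 min dark incubation.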

[11] = HPAF-II 24hr Apoptosis Induction qHTS against the NCATS CANVASS Library (AID 1347356)
Procedure, shortened: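 Apoptosis induction in HPAF-II pancreatic cancer cells is measured as caspase-3/7 luminescence after a 24-hour exposure to compounds.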

[12] = HPAF-II 12hr Apoptosis Induction qHTS against the NCATS CANVASS Library (AID 1347358)
Procedure, shortened: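 Apoptosis in HPAF-II pancreatic cancer cells is scored as caspase 3/7 luminescence following a 12-hour exposure to an 11-point compound series.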

[13] = HPAF-II 18hr Apoptosis Induction qHTS against the NCATS CANVASS Library (AID 1347360)
Procedure, shortened: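 Caspase-Glo 3/7 luminescence (DEVD substrate) after 15 min RT; HPAF-II, 500 cells/well, 18 h compound exposure at 37 degrees C, qHTS series; doxorubicin control 0.1nM - 4uM.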

[14] = Cytotoxicity qHTS for assessment of Hepg2 cells membrane integrity screened against the NCATS CANVASS Library (AID 1347387)
Procedure, shortened: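 Fluorescence proportional to lysed-cell number, from LDH leaking out of HepG2 cells exposed 5 hr at 37C to 0.59 nM - 46 uM compound (11-point qHTS), is measured after 10 min with CytoTox-ONE.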

[15] = qHTS for activators of dead-cell proteases activity screened against the NCATS CANVASS Library (AID 1347392);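 further: luminescence from protease leaking out of membrane-damaged cells cleaving impermeant substrate; rising signal means more cytotoxicity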
Procedure, shortened: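 HepG2 cells (2000/well) attached 18 h at 37C, then exposed 5 h to compounds (11-point qHTS). Dead-cell protease activity read as luminescence from cell-impermeant AAF-aminoluciferin substrate after 15 min at room temperature.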

| SMILES | outcome [1] | outcome [2] | Potency [3] | Potency [4] | Potency [5] | Potency [6] | outcome [7] | Potency [8] | outcome [9] | Potency [10] | outcome [11] | outcome [12] | outcome [13] | outcome [14] | outcome [15] |
| --- | --- | --- | --- | --- | --- | --- | --- | --- | --- | --- | --- | --- | --- | --- | --- |
| C=C(C)[C@H]1C(=O)c2c3c(cc4c5c(n1c24)[C@@]1(C)[C@@H](CC[C@H]2[C@](C)(/C=C/C=C(\C)C(=O)O)[C@@H](O)CC[C@@]21C)C5)C1=CC(C)(C)OC(C)(C)[C@H]1[C@@H]3O | inactive | inactive | inactive | inactive | inactive | inactive | inactive | 13.7 µM (active) | inactive | 19.2 µM (active) | – | – | – | – | – |
| CCCC[C@@H]1CC[C@H]2CCCC(CCCO)N12 (stereo partly specified) | inactive | inactive | inactive | inactive | inactive | inactive | inactive | inactive | inactive | inactive | inactive | inactive | inactive | inactive | inactive |
| C=CC(C)(C)[C@@]12C[C@H]3C(=O)N/C(=C\c4cnc[nH]4)C(=O)N3[C@@H]1Nc1ccccc12 | inactive | inactive | inactive | inactive | inactive | inactive | inactive | inactive | inactive | inactive | inactive | inactive | inactive | inactive | inactive |
| C[C@]12CCC3[C@@H](CC[C@@H]4C[C@@H](O)CC[C@]34CO)[C@@]1(O)CC[C@@H]2C1=CC(=O)OC1 (stereo partly specified) | inactive | inactive | inactive | inactive | 2.96 µM (active) | inactive | inactive | inactive | inactive | inactive | inactive | inactive | inactive | inactive | inactive |
| C/C=C1/CN2CC[C@]34C(=C(C(=O)OC)[C@H]1C[C@H]23)Nc1ccccc14 | inactive | inactive | inactive | inactive | inactive | inactive | inactive | inactive | inactive | inactive | inactive | inactive | inactive | inactive | inactive |
| C/C=C(\C)C(=O)O[C@@H]1[C@@H](O)[C@@H]2O[C@H]3[C@H](O[C@@H](CCCCC)CCCCCCC(=O)CCC(=O)OC[C@@H](O2)[C@H]1OC(=O)/C=C/c1ccccc1)O[C@H](C)[C@H](OC(C)=O)[C@@H]3O | inactive | inactive | inactive | inactive | inactive | inactive | inactive | inactive | inactive | inactive | inactive | inactive | inactive | inactive | inactive |
| CCC(=O)N[C@@H](C[C@H](C)C(Cl)(Cl)Cl)C(=O)N1C(=O)C=C(OC)[C@@H]1C[C@H](C)C(Cl)Cl | inactive | inactive | inactive | inactive | inactive | inactive | inactive | inactive | inactive | inactive | inactive | inactive | inactive | inactive | inactive |
| COC1C(O)C(C)OC(OC2C(Oc3cccc4c(O)c5c(=O)oc6ccc(C)c7c(=O)oc(c34)c5c67)OC(C)C(O)C2O)C1O (stereo unspecified) | inactive | inactive | inactive | inactive | 23.5 µM (active) | inactive | inactive | 27.3 µM (active) | inactive | 2.15 µM (active) | inactive | inactive | inactive | inactive | inactive |
| C=CC(C)(C)[C@@]12C[C@H]3C(=O)N/C(=C/c4cnc[nH]4)C(=O)N3[C@@H]1Nc1ccccc12 | inactive | inactive | inactive | inactive | inactive | inactive | inactive | inactive | inactive | inactive | inactive | inactive | inactive | inactive | inactive |
| C/C=C1/CN2C3CC1C1=CCC(=O)N4c5ccccc5[C@@]3(C[C@@H]2C2=C[C@H]3C5CC6N(CC[C@@]67c6ccccc6N(C2=O)[C@@H]37)C/C5=C/C)[C@H]14 (stereo partly specified) | – | – | inactive | inactive | 23.5 µM (active) | inactive | inactive | – | inactive | inactive | inactive | inactive | inactive | inactive | inactive |
| C[N+](C)(C)CCc1c[nH]c2ccccc12 | inactive | inactive | inactive | inactive | inactive | inactive | inactive | inactive | inactive | inactive | inactive | inactive | inactive | inactive | inactive |
| COC1=C(C2=C(OC)C(=O)c3cc4c(c(O)c3C2=O)C(=O)O[C@H](C)C4)C(=O)c2c(cc3c(c2O)C(=O)O[C@H](C)C3)C1=O | inactive | inactive | – | inactive | inactive | inactive | inactive | inactive | inactive | 1.14 µM (active) | inactive | inactive | inactive | inactive | inactive |
